Shown is part of a subset that was picked to be rich in hits.
Pf apPOL inh: Pf-apPOL DNA polymerase inhibition. Recombinant Pf-apPOL, molecular beacon fluorescence, 1.5 h. 210,000 compounds, 0.25% hits. inhibition, % at 10 µM. AID 1794808
mHTT-CaM PPI inh: inhibitors of human mutant huntingtin-calmodulin interaction; P42858; 190,000 compounds, 3.6% hits; AlphaScreen His-mHTT/GST-CaM binding, luminescence; inhibition, % at 15 µM; AID 1671202;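 also: 0% = both proteins with DMSO and 100% = one protein alone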
An asterisk follows results filed as active; i = inactive; nt = no result shown. Rule as the data show it: active = inhibition above about 50%; inactive = the rest.

SMILES	Pf apPOL inh	mHTT-CaM PPI inh
O=C(CN1C(=O)/C(=C/c2ccc(Cl)cc2)Sc2ccccc21)NCCN1CCCC1	4.5	24.0
COc1ccc(N2CCN(C(=O)c3ccc4c(c3)CC(=O)N4C)CC2)cc1	2.7	4.2
NS(=O)(=O)c1cccc(S(=O)(=O)c2ccc(Cl)c(S(N)(=O)=O)c2)c1	-10.2	-2.2
CCCCSc1cc(C)nc2ncnn12	0.5	-5.3
O=C1OC(/C=C/c2cccc([N+](=O)[O-])c2)=NC/1=C\c1ccccc1	3.2	12.0
Cn1c(=O)n(C)c2cc(/C=C3\C(=O)NN(c4ccc(Br)cc4)C3=O)ccc21	5.3	2.0
Cc1ccc(-c2nn(C)c(=O)c3ccccc23)cc1S(=O)(=O)NCCCO	95.1*	0.0
Oc1ccc(F)cc1C1=NNC(c2ccc3c(c2)OCCO3)C1 (stereo not drawn)	0.7	39.1
Cc1ccc(C)c(N2CCC(C(=O)Nc3cccc(Cl)c3)C2=O)c1 (stereo not drawn)	-3.0	-15.9
COc1ccccc1Nc1ncc2c(n1)CCN(Cc1ccc(F)cc1)C2	36.5	-7.6
Cc1ccc(OCC(O)CN2CCN(c3ccc(F)cc3)CC2)cc1C (stereo not drawn)	-4.2	35.8
Cc1cc(S(=O)(=O)N=C2C=CC(=O)c3ccccc32)ccc1Cl	-5.0	90.0*
COCCN=C1Nc2ccccc2NC12CCCN(C(=O)c1ccc(OC)c(OC)c1)C2 (stereo not drawn)	-0.8	5.6
COc1ccc(Br)cc1C1=N/C(=C/c2ccccc2C(F)(F)F)C(=O)O1	-0.9	1.0
O=C(O)c1n[nH]nc1C(=O)O	nt	62.5*
OC(COc1ccc(C23CC4CC(CC(C4)C2)C3)cc1)CN1CCCCC1 (stereo not drawn)	4.1	100.1*
CC1(C(Cl)(Cl)Cl)C=CC(=Nc2ccccc2)C=C1 (stereo not drawn)	-0.2	-1.0
COc1ccc(-c2cc(-c3ccccc3)nc(NN)n2)cc1OC	0.1	63.0*
CCCCN(C)CCNC(=O)CN1C(=O)/C(=C/c2cccc(Cl)c2)Sc2ccccc21	-15.3	19.0
COc1ccccc1NC(=O)N1CCc2c(c3cc(F)ccc3n2C)C1	-3.8	81.5*
COc1ccc(/C=C2\c3cc([N+](=O)[O-])ccc3-c3c2cc([N+](=O)[O-])cc3[N+](=O)[O-])cc1OC	-3.8	9.0
CCOC(=O)CNC(=S)NN(C)C	-4.8	nt
O=C(c1cccs1)N1CCCC(c2ccnc(Nc3ccccc3)n2)C1 (stereo not drawn)	0.2	61.3*
COc1ccc(CNC(=O)CSCc2ccc(Cl)cc2)cc1	-1.3	-10.3
O=C1OC(c2ccccc2Cl)=N/C1=C\c1ccc(Cl)cc1	-6.8	3.0
SMILES	Pf apPOL inh	mHTT-CaM PPI inh
O=C1C=CC(=NOC(=O)c2ccc([N+](=O)[O-])cc2)C=C1	-9.9	7.0
COc1ccc(C(=O)Nc2nc(CC(=O)NCc3cccs3)cs2)cc1	-1.3	1.2
COc1cccc(C2CC(c3ccc(F)cc3)Nc3nc(N)nn32)c1 (stereo not drawn)	-0.1	8.4
CC(C)Oc1ccc(CN2CCc3nc(Nc4ccc5c(c4)OCO5)ncc3C2)cc1	1.6	80.0*
Cc1cccc(NC(=O)c2ccc(C)c(Cl)c2)n1	-28.3	-20.3
CC(=O)c1ccc(S(=O)(=O)NCCC2CCN(C(=O)c3ccc(C)cc3)CC2)cc1	3.1	57.5*
CC1(C)Cc2c(sc3nc(Nc4ccccc4)n(N)c(=O)c23)CO1	-6.0	53.4*
OCCN(CCO)CC(O)COc1ccc(C23CC4CC(CC(C4)C2)C3)cc1 (stereo not drawn)	-1.1	14.6
Cc1ccc(Cc2c(C)nc3c(C(=O)O)c[nH]n3c2=O)cc1	31.4	0.0
COc1ccccc1-c1nc(C2CCCN(C(=O)c3ccc(C#N)cc3F)C2)no1 (stereo not drawn)	2.0	16.6
Cc1ccccc1C1=N/C(=C\c2cccn2C)C(=O)O1	4.8	19.0
Cn1ccc2c(N3CCCCCCC3)cc3c(c21)C1CCC3O1 (stereo not drawn)	-0.5	70.7*
COc1ccc(-c2csc(Nc3cc(C)ccn3)n2)cc1	-2.1	-5.0
OC(CN1c2ccccc2Sc2ccccc21)Cn1cnc(-c2ccccc2)c1-c1ccccc1 (stereo not drawn)	nt	100.2*
CC(C(=O)Nc1cc(Cl)ccc1C#N)n1nc(-c2ccc(F)cc2)ccc1=O (stereo not drawn)	-5.5	-5.3
CC1C(=O)N2CCCc3cc(NC(=O)C(=O)NCc4ccc5c(c4)OCO5)cc1c32 (stereo not drawn)	3.7	24.6
O=C1C(=CC=Cc2ccccc2)Oc2c1ccc(O)c2CN1CCOCC1	-12.8	62.2*
CCC(=O)Nc1ccc2oc(-c3c(F)c(F)c(F)c(F)c3F)nc2c1	-4.7	-6.4
COc1cccc(-n2nc(C(=O)N3CCOCC3)c3ccccc3c2=O)c1	-1.5	0.0
COc1cc(C)c(C)cc1S(=O)(=O)n1nnc2ccccc21	-2.3	88.5*
Cc1ccc(-n2nc(C)c3sc(N4CCCN(C(=O)C5CCCC5)CC4)nc32)cc1	-2.2	26.1
O=C(NC(c1ccc([N+](=O)[O-])cc1)c1cc(Cl)c2cccnc2c1O)c1cccnc1 (stereo not drawn)	-9.1	53.0*
O=C(O)c1cccc2cccc(-c3cccc4cccc(C(=O)O)c34)c12	-5.1	nt
O=C1N/C(=C/c2ccc(N3CCCC3)cc2)C(=O)N1Cc1ccc([N+](=O)[O-])cc1	3.3	16.0
O=C(C1CCCC1)N1CCN(c2nc(CN3CCCCCC3)cs2)CC1	4.0	16.3
SMILES	Pf apPOL inh	mHTT-CaM PPI inh
O=C(Nc1ccccn1)c1nc(-c2ccc(Cl)cc2)n2c1CCCCC2	0.7	0.7
O=C(CCSc1ccccc1)NCc1cccnc1	0.0	3.0
Cc1cc(N2C(=O)c3ccc(C(=O)N4CC=C(c5ccccc5)CC4)cc3C2=O)no1	-2.7	51.0*
CC(C)C1C(=O)N(Cc2cn(CCC3OCCO3)nn2)CCS(=O)(=O)N1Cc1ccc(-c2ccccc2)cc1 (stereo not drawn)	-15.2	43.6
Cc1ccsc1C(=O)N1CCC2(CC1)NC(=O)N(Cc1cccc(Cl)c1)C2=O	-3.6	8.6
Cc1ncc(CO)c2cc(C(=O)Nc3cccc(Cl)c3Cl)c(=Nc3ccccc3)oc12	-4.1	-4.0
COc1ccc(C2=NC3(CCN(C(C)C)CC3)NC(c3ccccc3O)C2)cc1 (stereo not drawn)	-5.1	6.9
CC1=C(C(=O)Nc2ccc(F)cc2)C(c2ccc3c(c2)OCO3)C2=C(CC(C)(C)CC2=O)N1 (stereo not drawn)	10.4	-2.0
Cc1ccc2nc(C(=O)NCCN3CCCCCC3)cn2c1	34.3	50.1*
CCC(=O)N(C)CC(=O)N1N=C(c2cccs2)CC1c1ccc(C)cc1 (stereo not drawn)	-2.0	14.2
Cn1c(CNC(=O)C2CN(S(=O)(=O)C3CC3)CC23CCCCC3)nc2ccccc21 (stereo not drawn)	-4.5	35.0
Cc1cc(OCC(=O)Nc2ccccc2C(F)(F)F)nc(N2CCCC(C)C2)n1 (stereo not drawn)	-1.9	-10.0
CC1=NN(c2cc(C)nc(-c3ccccc3O)n2)C(=O)C1	-12.3	56.2*
CC(=O)N1CCc2cc(Br)cc(S(=O)(=O)NCCc3ccc(C)cc3)c21	-10.5	38.0
O=C(Nc1ccc(Oc2ccccc2)cc1)C1CC(=O)N(c2ccccc2Cl)C1 (stereo not drawn)	-0.2	72.2*
COc1ccc(CNC(=O)c2cc3c(n2C)CCN(Cc2cccc(F)c2)C3)cc1	-3.7	28.1
CCOc1ccc(N2COc3ccc(Cl)cc3C2)cc1	-7.3	81.0*
Cc1nc2nc(SCC(=O)NCC3CCCO3)nn2c(C)c1Cc1ccccc1Cl (stereo not drawn)	2.1	15.0
CC(C)(C)OC(=O)Cn1cnc2c(-c3ccccc3)csc2c1=O	-3.0	-9.4
COc1ccc(C2=COC3(CCCN(C(=O)c4ccccc4)C3)C2)cc1 (stereo not drawn)	-4.4	64.6*

Source: PubChem BioAssay (University of Kansas High Throughput Screening Laboratory)
